Source: PubChem BioAssay AID651840 (Vanderbilt Specialized Chemistry Center, 2012)
Potency and affinity values are given separately. The source made the active and inactive calls.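 The calls were made as follows: active = mean concentration giving half inhibition of the glutamate calcium response below 30 µM; inactive = the rest.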

biological target: Metabotropic glutamate receptor 3 (Rattus norvegicus) (UniProt P31422); experiment: inhibitors of rat mGlu3 Galpha15 signaling – TREx293 cells, calcium flux, mGlu3 NAM project, dose response (AID 651840); details: TREx293 mGlu3/Galpha15, calcium fluorescence, glutamate EC80
Sequence (P31422 whole entry, looked up): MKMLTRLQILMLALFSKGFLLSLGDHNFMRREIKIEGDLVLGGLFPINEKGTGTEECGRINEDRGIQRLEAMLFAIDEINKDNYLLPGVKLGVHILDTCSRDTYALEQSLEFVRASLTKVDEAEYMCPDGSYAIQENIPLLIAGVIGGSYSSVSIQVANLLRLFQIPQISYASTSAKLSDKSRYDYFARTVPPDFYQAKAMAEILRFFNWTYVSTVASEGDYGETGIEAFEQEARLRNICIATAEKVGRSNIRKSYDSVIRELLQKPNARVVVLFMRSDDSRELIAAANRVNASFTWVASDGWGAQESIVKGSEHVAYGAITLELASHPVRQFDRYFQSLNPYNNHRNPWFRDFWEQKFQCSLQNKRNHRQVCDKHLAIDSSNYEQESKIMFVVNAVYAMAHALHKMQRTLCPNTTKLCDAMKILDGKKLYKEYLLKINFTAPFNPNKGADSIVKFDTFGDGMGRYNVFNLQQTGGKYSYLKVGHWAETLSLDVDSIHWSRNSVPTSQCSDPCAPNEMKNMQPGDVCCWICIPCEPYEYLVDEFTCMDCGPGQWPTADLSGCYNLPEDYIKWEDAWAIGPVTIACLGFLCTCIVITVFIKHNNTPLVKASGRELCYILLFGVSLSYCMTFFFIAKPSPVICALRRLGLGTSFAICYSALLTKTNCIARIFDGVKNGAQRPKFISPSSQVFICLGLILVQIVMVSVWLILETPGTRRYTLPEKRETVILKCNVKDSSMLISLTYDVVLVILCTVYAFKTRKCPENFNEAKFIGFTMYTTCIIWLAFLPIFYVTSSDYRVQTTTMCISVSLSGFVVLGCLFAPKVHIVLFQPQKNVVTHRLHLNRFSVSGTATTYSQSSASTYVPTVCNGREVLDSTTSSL

outcome, inactive:
COc1ccc(C#Cc2ccc(C(=O)N3CCCC(O)(CCC4OCCCO4)C3)cc2)cc1 (configuration not stated), COc1ccc(C#Cc2ccc(C(=O)N3CCCC(O)(c4ccccc4OC)C3)cc2)cc1 (configuration not stated), COc1ccc(C#Cc2ccc(C(=O)N3CCCC(O)(c4cccc(F)c4)C3)cc2)cc1 (configuration not stated), COc1cccc(COc2ccc(C(=O)N3CC(O)C3)cc2)c1, COc1ccc(C#Cc2ccc(C(=O)N3CCCC(O)(c4ccc5ccccc5c4)C3)cc2)cc1 (configuration not stated), COc1ccc(C#Cc2ccc(C(=O)N3CCCC(O)(c4ccccc4)C3)cc2)cc1 (configuration not stated), COc1ccc(C#Cc2ccc(C(=O)N[C@@H]3CCCNC3)cc2)cc1, COc1ccc(C#Cc2ccc(C(=O)N3CCCC(O)(c4ccncc4)C3)cc2)cc1 (configuration not stated), COc1ccc(C#Cc2ccc(C(=O)N3CCCC(O)(c4cccc(OC)c4)C3)cc2)cc1 (configuration not stated), COc1ccc(C#Cc2ccc(C(=O)N3CCCC(O)(c4ccc(F)cc4)C3)cc2)cc1 (configuration not stated), O=C(c1ccc2cc(-c3cccc(-c4ccccc4)c3)ccc2c1)N1CCCC(CO)C1 (configuration not stated), COc1ccc(C#Cc2ccc(C(=O)N3CCCC(O)(c4ccc(Cl)cc4)C3)cc2)cc1 (configuration not stated)
